Measured values reported in PubChem BioAssay AID1159580 (chemical genetic matrix, 2015).
Several values for one entry are separate records, joined by “and”; a condition that tells them apart may be missing. Equal values may be shown once. About 2,000 (36%) of roughly 5,500 compounds were called active. Inconclusive results (about 18%) are left out. Cut-off read from the data, not from the text of the source: active = normalized growth mostly below about 0.91 (no sharp cut-off); inconclusive = no clear call, values can overlap the other calls; inactive = mostly above about 0.92. The list shows a part of the results.

Experiment: chemical genetic growth profiling, strain panel (AID 1159580);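 note: tested at 20 µM; growth read once vehicle control cultures reached saturation at 30 °C; 1 = growth at the plate median or of vehicle wells; lower values mean less growth of the strain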
Settings: S. cerevisiae deletion strains, growth OD

Measured: normalized growth

O=C(O)c1cc(=O)c2ccccc2[nH]1
inactive: locus YAL013W, strain DEP1, hits give low values 0.991 and 1.01 | locus YAL021C, strain ccr4, hits give low values 0.96 | locus YAL026C, strain drs2, hits give low values 0.986 | locus YAL030W, strain snc1, hits give low values 0.987 | locus YAL040C, strain CLN3, hits give low values 0.998 | locus YBL061C, strain skt5, hits give low values 0.972 | locus YBR009C, strain hhf1, hits give low values 0.979 | locus YBR021W, strain FUR4, hits give low values 1.02 | locus YBR023C, strain chs3, hits give low values 0.98 | locus YBR171W, strain sec66, hits give low values 0.975 | locus YBR229C, strain ROT2, hits give low values 0.96 | locus YBR231C, strain swc5, hits give low values 0.998 | locus YBR279W, strain paf1, hits give low values 0.992 | locus YCL011C, strain gbp2, hits give low values 0.986 | locus YCL016C, strain dcc1, hits give low values 0.981 | locus YCL029C, strain bik1, hits give low values 0.989 | locus YCL061C, strain MRC1 (second series), hits give low values 0.992 | locus YCL061C, strain MRC1, hits give low values 0.983 | locus YCL069W, strain vba3, hits give low values 0.993 | locus YCR088W, strain abp1, hits give low values 0.987 | locus YDL005C, strain med2, hits give low values 0.975 | locus YDL035C, strain GPR1, hits give low values 0.998 | locus YDL040C, strain nat1, hits give low values 0.988 | locus YDL074C, strain BRE1, hits give low values 0.986 | locus YDL101C, strain DUN1, hits give low values 0.964 | locus YDL134C, strain PPH21, hits give low values 0.972 | locus YDL185W, strain tfp1, hits give low values 0.979 | locus YDL192W, strain arf1, hits give low values 0.991 | locus YDR001C, strain nth1, hits give low values 0.991 | locus YDR069C, strain doa4, hits give low values 0.97 | locus YDR101C, strain arx1, hits give low values 0.993 | locus YDR137W, strain rgp1, hits give low values 1.02 | locus YDR150W, strain NUM1, hits give low values 0.975 and 1.01 | locus YDR159W, strain sac3, hits give low values 0.962 | locus YDR162C, strain NBP2, hits give low values 0.99 | locus YDR195W, strain ref2 0.968 | locus YDR297W, strain sur2, hits give low values 0.985 | locus YDR318W, strain mcm21, hits give low values 0.99 | locus YDR334W, strain swr1, hits give low values 0.984 | locus YDR335W, strain msn5, hits give low values 0.99 | locus YDR363W, strain ESC2, hits give low values 0.981 | locus YDR388W, hits give low values 0.997 | locus YDR392W, strain spt3, hits give low values 0.963 | locus YDR502C, strain sam2, hits give low values 0.995 | locus YEL003W, strain gim4, hits give low values 0.988 | locus YEL037C, strain rad23, hits give low values 0.99 | locus YEL061C, strain CIN8 (second series), hits give low values 0.993 | locus YEL061C, strain CIN8, hits give low values 0.992 | locus YER002W, strain NOP16, hits give low values 0.98 | locus YER015W, strain faa2, hits give low values 0.984 | locus YER016W, strain bim1, hits give low values 0.987 | locus YER110C, hits give low values 0.978 | locus YER111C, strain swi4, hits give low values 0.983 | locus YER155C, strain BEM2 (second series), hits give low values 0.981 | locus YER155C, strain BEM2, hits give low values 0.997 | locus YER167W, strain BCK2, hits give low values 1 | locus YFR010W, strain ubp6, hits give low values 0.977 | locus YGL078C, strain dbp3, hits give low values 0.987 | locus YGL086W, strain mad1, hits give low values 0.998 | locus YGL167C, strain pmr1, hits give low values 0.973 | locus YGL173C, strain kem1, hits give low values 0.986 | locus YGL227W, strain vid30, hits give low values 0.984 | locus YGL240W, strain doc1, hits give low values 0.987 | locus YGL248W, strain PDE1, hits give low values 0.977 | locus YGL253W, strain hxk2, hits give low values 0.988 | locus YGR078C, strain PAC10, hits give low values 0.999 and 0.983 | locus YGR135W, strain pre9, hits give low values 0.988 | locus YGR229C, strain SMI1, hits give low values 1 | locus YGR252W, strain gcn5, hits give low values 0.992 | locus YHR013C, strain ard1, hits give low values 0.958 | locus YHR027C, strain rpn1, hits give low values 1 | locus YHR030C, strain SLT2, hits give low values 0.991 and 0.972 | locus YHR079C, strain IRE1 (second series), hits give low values 0.989 | locus YHR079C, strain IRE1, hits give low values 0.985 | locus YHR094C, strain hxt1, hits give low values 0.996 | locus YHR129C, strain ARP1, hits give low values 0.995 | locus YHR142W, strain chs7, hits give low values 0.99 | locus YHR200W, strain rpn10, hits give low values 0.987 | locus YIL066C, strain RNR3, hits give low values 0.973 | locus YIL073C, strain SPO22, hits give low values 0.95 | locus YIL125W, strain kgd1, hits give low values 0.987 | locus YIR030C, strain dcg1, hits give low values 0.983 | locus YJL092W, strain hpr5, hits give low values 0.987 | locus YJL095W, strain BCK1 (second series), hits give low values 0.973 | locus YJL095W, strain BCK1, hits give low values 1.04 and 0.987 | locus YJL115W, strain asf1, hits give low values 0.992 | locus YJL129C, strain trk1, hits give low values 0.973 | locus YJL134W, strain LCB3, hits give low values 0.982 | locus YJL154C, strain vps35, hits give low values 0.98 | locus YJL164C, strain tpk1, hits give low values 1.01 | locus YJL166W, strain qcr8, hits give low values 0.998 | locus YJL168C, strain set2, hits give low values 0.996 | locus YJL187C, strain SWE1 (second series), hits give low values 0.967 | locus YJL187C, strain SWE1, hits give low values 0.987 | locus YJR043C, strain POL32, hits give low values 1 | locus YJR066W, strain TOR1, hits give low values 0.88
